Data as given in the supplement of paper PMC11732987, “Enantioselective OTUD7B fragment discovery through chemoproteomics screening and high-throughput optimisation” (Communications Chemistry, 2025).

What was measured:
Assay in all cases: log2 ratio of Biotin-Ahx-Ub-VS probe labelling (fragment/DMSO); higher = less target engagement (more negative = stronger competition), active = hit call of the paper (q ≤ 0.05, log2 ratio ≤ -1)
Conditions in all cases: compound concentration: 200 uM; treatment time: 3 h
[1] = target: USP9X (UniProt Q93008)
How it was run: (§1)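 HEK293T lysate (495 µg per sample, in Tris/CHAPS/IGEPAL buffer with protease inhibitors) was exposed in triplicate for 3 h to fragment at 200 µM or to vehicle, then to Biotin-Ahx-Ub-VS at 0.5 µM final for 1 h. Labelled DUBs were enriched on NeutrAvidin, digested with LysC and trypsin, and analysed by diaPASEF LC-MS/MS. Spectronaut label-free quantities were normalised to the global median, and values are average log2 ratios of fragment over vehicle from an unpaired t-test. Only proteins with ≥2 unique peptides were used.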

[2] = target: UniProt O00487
How it was run: as §1

[3] = target: UniProt O00507
How it was run: as §1

[4] = target: UniProt P51784
How it was run: as §1

[5] = target: T1, UniProt Q5T2D3
T1 sequence (whole entry): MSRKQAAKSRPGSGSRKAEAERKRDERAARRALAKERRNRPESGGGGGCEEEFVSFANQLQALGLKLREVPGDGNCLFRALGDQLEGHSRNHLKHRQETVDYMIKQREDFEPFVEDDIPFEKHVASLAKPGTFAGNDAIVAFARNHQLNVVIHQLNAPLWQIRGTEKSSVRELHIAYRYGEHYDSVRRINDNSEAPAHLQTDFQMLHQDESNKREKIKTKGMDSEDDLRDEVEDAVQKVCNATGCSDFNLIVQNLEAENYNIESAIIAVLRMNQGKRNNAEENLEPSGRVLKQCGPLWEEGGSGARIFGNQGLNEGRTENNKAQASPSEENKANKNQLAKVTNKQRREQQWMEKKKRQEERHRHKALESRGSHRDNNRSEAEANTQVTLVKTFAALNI
How it was run: as §1

[6] = target: T2, UniProt Q8TE49
T2 sequence (whole entry): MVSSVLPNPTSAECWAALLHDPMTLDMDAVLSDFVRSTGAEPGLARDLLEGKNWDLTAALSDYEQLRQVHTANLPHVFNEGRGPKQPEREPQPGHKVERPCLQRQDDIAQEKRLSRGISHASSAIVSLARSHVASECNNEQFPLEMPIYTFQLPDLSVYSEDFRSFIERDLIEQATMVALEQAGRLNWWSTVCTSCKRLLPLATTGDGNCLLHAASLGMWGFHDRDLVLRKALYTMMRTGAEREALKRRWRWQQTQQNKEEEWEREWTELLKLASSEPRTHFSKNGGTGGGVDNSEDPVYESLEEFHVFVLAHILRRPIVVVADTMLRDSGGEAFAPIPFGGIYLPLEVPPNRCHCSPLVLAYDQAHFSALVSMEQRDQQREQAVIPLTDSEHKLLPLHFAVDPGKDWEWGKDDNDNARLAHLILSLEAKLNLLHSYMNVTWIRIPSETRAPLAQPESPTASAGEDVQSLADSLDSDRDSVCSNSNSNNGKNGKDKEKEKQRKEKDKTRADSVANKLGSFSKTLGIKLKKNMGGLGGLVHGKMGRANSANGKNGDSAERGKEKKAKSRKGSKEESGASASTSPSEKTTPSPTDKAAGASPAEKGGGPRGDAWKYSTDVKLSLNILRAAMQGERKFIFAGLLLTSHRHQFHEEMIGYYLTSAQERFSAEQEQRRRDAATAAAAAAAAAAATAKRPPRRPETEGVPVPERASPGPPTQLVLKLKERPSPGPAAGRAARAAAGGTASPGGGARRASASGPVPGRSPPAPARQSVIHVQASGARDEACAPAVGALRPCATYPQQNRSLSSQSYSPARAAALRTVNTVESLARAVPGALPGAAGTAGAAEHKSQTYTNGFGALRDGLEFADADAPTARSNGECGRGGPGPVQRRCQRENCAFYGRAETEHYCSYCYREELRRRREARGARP
How it was run: as §1

[7] = target: T3, UniProt Q9P2H5
T3 sequence (whole entry): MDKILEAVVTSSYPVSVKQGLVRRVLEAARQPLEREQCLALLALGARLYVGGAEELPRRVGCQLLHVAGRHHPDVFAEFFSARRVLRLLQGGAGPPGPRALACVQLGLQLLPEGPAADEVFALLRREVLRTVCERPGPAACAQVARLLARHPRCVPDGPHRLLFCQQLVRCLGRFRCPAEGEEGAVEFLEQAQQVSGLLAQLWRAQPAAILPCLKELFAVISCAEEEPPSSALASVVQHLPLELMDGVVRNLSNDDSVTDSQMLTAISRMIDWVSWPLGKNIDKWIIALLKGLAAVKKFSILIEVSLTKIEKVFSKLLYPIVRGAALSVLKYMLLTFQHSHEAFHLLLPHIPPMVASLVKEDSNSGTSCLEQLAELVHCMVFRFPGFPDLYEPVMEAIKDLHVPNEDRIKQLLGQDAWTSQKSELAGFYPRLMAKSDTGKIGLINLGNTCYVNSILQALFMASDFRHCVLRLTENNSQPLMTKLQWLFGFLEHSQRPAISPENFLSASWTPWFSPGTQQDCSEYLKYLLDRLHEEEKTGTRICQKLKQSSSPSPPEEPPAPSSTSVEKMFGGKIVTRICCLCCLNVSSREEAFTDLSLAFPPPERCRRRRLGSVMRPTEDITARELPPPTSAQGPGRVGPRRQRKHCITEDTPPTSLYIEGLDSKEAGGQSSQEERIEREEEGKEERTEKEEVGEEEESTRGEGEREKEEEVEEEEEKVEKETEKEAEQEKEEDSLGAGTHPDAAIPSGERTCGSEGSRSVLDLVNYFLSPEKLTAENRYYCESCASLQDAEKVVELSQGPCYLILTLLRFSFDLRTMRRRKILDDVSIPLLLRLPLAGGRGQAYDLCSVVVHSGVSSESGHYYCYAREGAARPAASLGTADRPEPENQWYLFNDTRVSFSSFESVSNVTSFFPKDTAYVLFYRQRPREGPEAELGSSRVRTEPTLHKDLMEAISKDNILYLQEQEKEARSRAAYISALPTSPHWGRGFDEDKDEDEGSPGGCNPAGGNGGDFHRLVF
How it was run: as §1

[8] = target: T4, UniProt Q9UGI0
T4 sequence (whole entry): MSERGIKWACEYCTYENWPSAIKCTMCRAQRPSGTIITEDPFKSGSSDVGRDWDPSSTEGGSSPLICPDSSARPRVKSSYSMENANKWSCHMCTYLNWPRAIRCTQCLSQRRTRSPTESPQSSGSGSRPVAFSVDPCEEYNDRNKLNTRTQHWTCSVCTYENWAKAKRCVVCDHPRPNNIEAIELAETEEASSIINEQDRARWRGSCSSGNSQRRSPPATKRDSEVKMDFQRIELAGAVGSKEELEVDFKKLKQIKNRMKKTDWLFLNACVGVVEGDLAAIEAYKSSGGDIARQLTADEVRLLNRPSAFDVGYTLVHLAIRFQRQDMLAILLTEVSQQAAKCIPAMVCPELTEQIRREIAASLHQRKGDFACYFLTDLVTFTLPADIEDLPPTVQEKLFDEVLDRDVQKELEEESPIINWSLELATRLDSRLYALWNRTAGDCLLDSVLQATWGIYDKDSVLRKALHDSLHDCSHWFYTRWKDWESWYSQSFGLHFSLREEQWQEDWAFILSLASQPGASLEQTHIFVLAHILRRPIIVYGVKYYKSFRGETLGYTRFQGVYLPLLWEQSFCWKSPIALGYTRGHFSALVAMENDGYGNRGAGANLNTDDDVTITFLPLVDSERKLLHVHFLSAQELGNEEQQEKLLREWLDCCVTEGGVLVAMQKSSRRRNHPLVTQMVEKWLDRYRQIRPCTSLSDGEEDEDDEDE
How it was run: as §1

[9] = target: T5, YOD1 (UniProt Q5VVQ6)
T5 sequence (whole entry): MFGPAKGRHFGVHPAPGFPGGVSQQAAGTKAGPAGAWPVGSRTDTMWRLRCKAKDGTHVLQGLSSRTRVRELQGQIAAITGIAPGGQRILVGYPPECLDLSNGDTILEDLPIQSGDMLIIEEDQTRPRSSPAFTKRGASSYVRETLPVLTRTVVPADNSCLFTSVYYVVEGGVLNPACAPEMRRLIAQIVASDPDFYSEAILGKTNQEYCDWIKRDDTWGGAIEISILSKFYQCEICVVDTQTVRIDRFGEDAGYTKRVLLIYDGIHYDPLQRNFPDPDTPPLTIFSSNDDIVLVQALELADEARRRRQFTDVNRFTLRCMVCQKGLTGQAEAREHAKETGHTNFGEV
How it was run: as §1

Measured: log2 ratio of Biotin-Ahx-Ub-VS probe labelling

UniProt P51784, sequence (P51784 whole entry): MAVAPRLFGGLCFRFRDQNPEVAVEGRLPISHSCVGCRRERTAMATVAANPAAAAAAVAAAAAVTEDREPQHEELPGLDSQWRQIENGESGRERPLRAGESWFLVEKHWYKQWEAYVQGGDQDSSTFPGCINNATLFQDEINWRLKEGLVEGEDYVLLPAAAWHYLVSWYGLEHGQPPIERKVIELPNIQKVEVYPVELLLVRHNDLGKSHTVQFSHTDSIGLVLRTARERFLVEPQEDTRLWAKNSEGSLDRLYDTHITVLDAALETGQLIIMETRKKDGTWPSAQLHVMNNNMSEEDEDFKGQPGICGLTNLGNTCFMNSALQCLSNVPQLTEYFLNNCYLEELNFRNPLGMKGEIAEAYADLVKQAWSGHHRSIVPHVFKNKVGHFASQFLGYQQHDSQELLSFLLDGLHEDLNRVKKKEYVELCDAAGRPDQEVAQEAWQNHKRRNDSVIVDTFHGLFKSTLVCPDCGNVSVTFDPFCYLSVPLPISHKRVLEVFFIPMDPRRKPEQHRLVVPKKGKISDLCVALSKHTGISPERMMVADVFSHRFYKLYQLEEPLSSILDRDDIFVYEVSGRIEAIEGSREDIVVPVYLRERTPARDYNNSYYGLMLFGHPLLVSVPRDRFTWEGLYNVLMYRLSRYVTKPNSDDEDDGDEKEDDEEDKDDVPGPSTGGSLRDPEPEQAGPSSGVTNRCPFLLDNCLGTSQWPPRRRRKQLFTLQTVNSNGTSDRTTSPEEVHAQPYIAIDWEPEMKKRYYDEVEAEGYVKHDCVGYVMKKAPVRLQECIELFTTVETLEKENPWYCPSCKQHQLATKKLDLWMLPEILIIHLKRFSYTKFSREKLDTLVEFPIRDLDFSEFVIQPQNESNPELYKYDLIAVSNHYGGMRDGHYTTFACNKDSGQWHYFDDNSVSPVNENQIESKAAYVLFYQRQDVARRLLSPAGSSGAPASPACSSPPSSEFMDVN
UniProt O00507, sequence (O00507 whole entry): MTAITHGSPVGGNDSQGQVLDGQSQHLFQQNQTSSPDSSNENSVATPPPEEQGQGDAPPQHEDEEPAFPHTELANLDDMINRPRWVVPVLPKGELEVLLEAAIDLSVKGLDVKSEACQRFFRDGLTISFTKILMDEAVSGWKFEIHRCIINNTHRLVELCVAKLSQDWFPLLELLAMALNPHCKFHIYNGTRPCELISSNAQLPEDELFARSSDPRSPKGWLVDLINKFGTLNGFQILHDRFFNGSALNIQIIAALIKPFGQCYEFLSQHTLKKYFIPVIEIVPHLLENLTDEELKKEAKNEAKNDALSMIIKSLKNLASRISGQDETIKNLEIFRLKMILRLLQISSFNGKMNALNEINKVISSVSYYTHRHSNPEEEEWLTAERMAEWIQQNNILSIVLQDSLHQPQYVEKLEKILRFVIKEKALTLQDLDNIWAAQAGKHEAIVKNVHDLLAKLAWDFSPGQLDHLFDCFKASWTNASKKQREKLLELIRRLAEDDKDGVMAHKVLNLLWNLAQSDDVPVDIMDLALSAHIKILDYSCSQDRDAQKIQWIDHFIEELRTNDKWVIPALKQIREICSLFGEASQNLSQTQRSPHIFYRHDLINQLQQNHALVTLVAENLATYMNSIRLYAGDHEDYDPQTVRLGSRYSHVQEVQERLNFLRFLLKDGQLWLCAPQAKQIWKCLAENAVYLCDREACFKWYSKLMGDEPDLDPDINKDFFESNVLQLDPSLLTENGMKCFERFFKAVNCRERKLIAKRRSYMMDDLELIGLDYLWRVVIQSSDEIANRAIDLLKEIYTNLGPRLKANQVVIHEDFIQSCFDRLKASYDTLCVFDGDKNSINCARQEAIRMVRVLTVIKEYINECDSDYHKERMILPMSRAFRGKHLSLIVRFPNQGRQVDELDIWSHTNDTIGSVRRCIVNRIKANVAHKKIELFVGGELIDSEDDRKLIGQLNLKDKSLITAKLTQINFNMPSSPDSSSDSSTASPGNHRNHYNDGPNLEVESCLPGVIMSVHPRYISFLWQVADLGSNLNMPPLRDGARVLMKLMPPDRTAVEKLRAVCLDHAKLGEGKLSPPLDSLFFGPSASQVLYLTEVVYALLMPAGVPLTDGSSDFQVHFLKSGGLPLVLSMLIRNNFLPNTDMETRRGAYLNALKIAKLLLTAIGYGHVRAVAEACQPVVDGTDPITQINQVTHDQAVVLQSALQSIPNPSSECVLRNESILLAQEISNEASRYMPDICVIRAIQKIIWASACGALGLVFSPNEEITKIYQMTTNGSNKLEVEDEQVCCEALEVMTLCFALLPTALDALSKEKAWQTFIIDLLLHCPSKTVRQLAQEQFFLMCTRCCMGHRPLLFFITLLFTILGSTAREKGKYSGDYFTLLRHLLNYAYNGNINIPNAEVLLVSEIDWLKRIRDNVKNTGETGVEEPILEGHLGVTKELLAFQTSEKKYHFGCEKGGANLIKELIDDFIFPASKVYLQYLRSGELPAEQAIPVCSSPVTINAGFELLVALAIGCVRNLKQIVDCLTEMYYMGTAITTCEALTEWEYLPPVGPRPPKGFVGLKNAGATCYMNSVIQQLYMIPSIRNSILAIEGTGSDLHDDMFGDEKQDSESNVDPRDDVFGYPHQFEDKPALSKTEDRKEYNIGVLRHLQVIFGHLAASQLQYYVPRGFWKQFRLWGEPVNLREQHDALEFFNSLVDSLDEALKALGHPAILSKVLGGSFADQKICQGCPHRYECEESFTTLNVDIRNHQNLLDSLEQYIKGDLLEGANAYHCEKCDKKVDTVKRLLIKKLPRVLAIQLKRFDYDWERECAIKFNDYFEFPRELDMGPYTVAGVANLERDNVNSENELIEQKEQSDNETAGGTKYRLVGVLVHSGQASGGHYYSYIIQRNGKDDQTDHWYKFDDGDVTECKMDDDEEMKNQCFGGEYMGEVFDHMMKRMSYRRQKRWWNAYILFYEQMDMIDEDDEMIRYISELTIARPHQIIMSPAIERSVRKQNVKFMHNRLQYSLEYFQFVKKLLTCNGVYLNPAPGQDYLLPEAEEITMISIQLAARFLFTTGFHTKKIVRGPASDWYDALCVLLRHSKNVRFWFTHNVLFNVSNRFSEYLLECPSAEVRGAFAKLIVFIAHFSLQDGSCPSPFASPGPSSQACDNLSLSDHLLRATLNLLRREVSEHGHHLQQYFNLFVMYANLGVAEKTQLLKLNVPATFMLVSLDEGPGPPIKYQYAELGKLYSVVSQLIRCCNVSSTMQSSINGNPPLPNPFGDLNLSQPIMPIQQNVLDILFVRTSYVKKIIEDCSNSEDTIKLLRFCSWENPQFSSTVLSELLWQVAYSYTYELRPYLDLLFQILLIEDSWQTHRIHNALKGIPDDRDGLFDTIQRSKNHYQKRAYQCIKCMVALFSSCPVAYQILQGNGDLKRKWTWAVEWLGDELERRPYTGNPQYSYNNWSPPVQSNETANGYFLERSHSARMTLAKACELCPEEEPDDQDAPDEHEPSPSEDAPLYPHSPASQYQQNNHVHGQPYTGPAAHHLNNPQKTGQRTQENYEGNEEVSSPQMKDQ
UniProt O00487, sequence (O00487 whole entry): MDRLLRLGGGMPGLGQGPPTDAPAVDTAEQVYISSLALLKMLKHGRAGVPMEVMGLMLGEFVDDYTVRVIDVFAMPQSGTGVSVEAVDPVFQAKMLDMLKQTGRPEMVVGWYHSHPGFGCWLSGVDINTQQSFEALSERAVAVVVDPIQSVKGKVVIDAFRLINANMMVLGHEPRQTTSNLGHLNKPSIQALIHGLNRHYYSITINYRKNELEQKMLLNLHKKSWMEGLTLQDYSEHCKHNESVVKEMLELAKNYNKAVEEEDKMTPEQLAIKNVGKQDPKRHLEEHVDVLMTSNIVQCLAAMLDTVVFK

O=C(CCl)N1CCC(c2nc3ccccc3o2)CC1
inactive: [1] -0.351 | [2] -0.154 | [3] -0.57 | [4] -0.0526 | [5] -0.14 | [6] -0.625 | [7] -0.191 | [8] -0.567 | [9] -0.217
